# High-throughput results: PubChem, National Center for Advancing Translational Sciences (NCATS)
# Rows were chosen to be rich in hits. Some 2.8% of all compounds tested hit in one or more screens of this group.
# HepG2 tox-1 – kills HepG2 cells in TGF-b inhibitor counter-screen. 0.76% of 410,000 active. AID 588856. Potency, µM (series often up to 46.1 µM), for inactives: top-dose activity change, negative = cytotoxicity, usual class: cytotoxic. HepG2 CAGA-GFP viability, ATP luminescence, 18 h
#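 HepG2 CAGA-GFP cells (1000/well, DMEM with 1% FBS) received compound, then TGF-beta at 500 pg/mL final, and were incubated 18 hours at 37 degrees C. Viability was read by CellTiter-Glo luminescence. Media-only wells were set as complete cell-killing and DMSO as no toxicity.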
# S2 tox – viability counter-screen for ATXN expression inhibitors; S2 cells (HEK-293 line with an ATXN2-luciferase reporter) viability, CellTiter-Fluor protease fluorescence, 24 h; Potency, µM (titrated, usually from 56.7 µM), hits mostly cytotoxic; 0.49% of 400,000 active; further: nearly all actives have a fitted effect of over 40% in size
# HTT cytoprotect – protects HTT-Q103 PC12 cells, measured by ATP; Potency, µM (series often up to 56.4 µM), for the others: cytoprotection (ATP increase), actives largely listed as activators; PC12 HTT-Q103 induced, cytoprotection, ATP luminescence, 40 h; 0.14% of 230,000 active; further: % of control where 0% means no effect; nearly all actives have a fitted effect of over 45% in size
#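 PC12 cells with ecdysone-inducible HTT exon 1 Q103-GFP, induced with 100 nM tebufenozide and co-treated with library compounds in a dose series (1536-well, 1500 cells/well). Cytoprotection read as ATP content by ATPlite luminescence.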
# ATXN2 expr inh – ATXN2 expression inhibition; Potency, µM (doses to about 57 µM), for the others: top-dose activity change, negative = inhibition, actives largely listed as inhibitors; HEK-293 ATXN2-luciferase reporter, luminescence, 24 h; 0.72% of 360,000 active; further: on the % scale 0 is the no-effect control and ±100 the full control effect; nearly all actives have a fitted effect of over 55% in size
#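 qHTS (up to 57 uM final) was run with 24 h compound exposure of reporter cells at 37 °C. Each well was multiplexed: SteadyGlo luminescence measured ATXN2-luciferase expression after a fluorogenic Gly-Phe-AFC viability readout (25 uM final).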
# HTT aggregate – reduces HttQ103-GFP aggregates in PC12 cells | 1.1% of 220,000 active | PC12 HttQ103-GFP aggregates, Acumen cytometry, 40 h | Potency, µM (titrated, usually from 46.1 µM), inactives show at the top dose activity change, negative = inhibition, actives largely listed as inhibitors; further: on the % scale 0 is the no-effect control and ±100 the full control effect; nearly all actives have a fitted effect of over 60% in size
#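 Aggregates are detected as GFP objects 1–25 µm with signal 6 STDEV over background in lysates of induced PC12 cells. These carry Huntingtin exon 1 with 103 glutamines fused to GFP under an ecdysone promoter; compounds titrated.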
# TGFb inhibitor – inhibitors of TGF-b signaling | HepG2 CAGA-GFP TGF-b/SMAD3 reporter, GFP fluorescence, 18 h; TGF-beta stimulated, 500 pg/mL final | Potency, µM (doses to about 46.1 µM), inactives show at the top dose activity, negative = inhibition, hits mostly inhibitors | 1.2% of 410,000 active | AID 588855; further: on the % scale 0 is the no-effect control and ±100 the full control effect; nearly all actives have a fitted effect of over 65% in size
#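 HEPG2 CAGA-GFP reporter cells (1000/well, DMEM with 1% FBS) received compounds, then recombinant TGF-beta at 500 pg/mL final for 18 hours at 37 degrees C. Per-cell GFP summed per well was normalised to unstimulated and stimulated DMSO controls before curve fitting.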
# TGFb confirm – confirmation of TGF-b signaling inhibitors in HepG2 reporter cells; 63% of 1,600 active; HepG2 CAGA-GFP TGF-b reporter, GFP fluorescence, 18 h; cells stimulated with TGF-beta, 500 pg/mL; shares compounds with TGFb inhibitor; Potency, µM (series often up to 46.1 µM), inactives show at the top dose activity, negative = inhibition, usual class: inhibitors; AID 720534; further: on the % scale 0 is the no-effect control and ±100 the full control effect; nearly all actives have a fitted effect of over 65% in size
# HepG2 tox-2 – HepG2 cytotoxicity, TGF-b inhibitor counterscreen. shares compounds with TGFb inhibitor. HepG2 CAGA-GFP viability, ATP luminescence, 18 h; cells stimulated with TGF-beta, 500 pg/mL. Potency, µM (highest dose often 46.1 µM), for the others: at the highest dose activity, negative = cytotoxicity, hits mostly inhibitors. 27% of 1,600 active; further: on the % scale 0 is the no-effect control and ±100 the full control effect; nearly all actives have a fitted effect of over 70% in size
# TGFb CCL64 inh – blocks TGF-b signaling in CCL64 reporter cells. shares compounds with TGFb inhibitor. CCL64 CAGA-GFP reporter, TGF-b stimulated, GFP fluorescence, 18 h. Potency, µM (doses to about 46.1 µM), for inactives: at the top dose activity, negative = inhibition, usual class: inhibitors. 41% of 1,600 active; further: nearly all actives have a fitted effect of over 65% in size
# COP TGFb inh – blocks TGF-b signaling in HepG2 COP reporter | shares compounds with TGFb inhibitor | HepG2 COP-GFP TGF-b reporter, GFP fluorescence, 18 h; cells stimulated by added recombinant TGF-beta | Potency, µM (series often up to 46.1 µM), for inactives: at the top dose activity, negative = inhibition, usual class: inhibitors | 3% of 1,600 active | AID 720537; further: nearly all actives have a fitted effect of over 70% in size
# * hit, by the source's call; i = inactive; u = inconclusive; x = no result given; [ ] = another dose, or the depositor's remark. The call rests on the fitted dose curve; in most records, active means well fitted curve in the direction sought with a large enough effect; inconclusive means small, poorly fitted or top-dose-only effect, or another doubt; inactive means no such curve, though single readings can be large; an effect the other way counts as inactive or inconclusive. Potency means the concentration at half of the fitted maximal effect.
SMILES,HepG2 tox-1,S2 tox,HTT cytoprotect,ATXN2 expr inh,HTT aggregate,TGFb inhibitor,TGFb confirm,HepG2 tox-2,TGFb CCL64 inh,COP TGFb inh
Cc1ccnc2c(Cl)ccc(Cl)c12,-20%,x,x,x,x,-15%,x,x,x,x
O=C(O)c1ccc(NC(=O)c2cccc(S(=O)(=O)Nc3ccc(C(=O)O)cc3)c2)cc1,-18%,i,x,-16%,x,-8%,x,x,x,x
COc1ccc(OC)c(CN2CCCC(C(=O)c3ccccc3SC)C2)c1 (stereo unspecified),-28%,u,-24%,u,-32%,u,u,u,u,40%
C(=C\c1ccccc1)/CN1CCN(C(c2ccnc3ccccc23)c2nnnn2-c2ccc3c(c2)OCCO3)CC1 (stereo unspecified),1%,u,x,-17%,x,u,15µM*,-27%,u,30%
Nc1cc2[nH]c(=O)c3ccccc3c2cc1Br,-21%,i,x,1%,x,0.32µM*,u,1.5µM*,7%,59%
COc1ccc(-c2ccc(OC)c(C3C4C=CCCC4(C)C(=O)N3Cc3ccccc3)c2)cc1OC (stereo unspecified),2%,x,x,x,x,u,x,x,x,x
CC(C)C[C@H]1CNC(=S)N1C[C@H]1CCCN1C[C@H](Cc1ccccc1)N1C[C@H](Cc2ccc(O)cc2)N(CC2CCCCCC2)C1=S,-21%,16µM*,x,u,x,10µM*,18µM*,u,u,35%
Fc1ccc(CN2CCN(C(=S)NCCc3ccccc3)CC2)c(Cl)c1,-30%,i,-8%[10 µM],-19%,-17%[9.22 µM],7.9µM*,u,-30%,u,11%
CC(C)C[C@@H](CN1CCCC1CN1C(=S)NC[C@@H]1Cc1ccc(O)cc1)N1C[C@H](Cc2ccccc2)N(CCc2ccccc2)C1=S (stereo partly specified),-60%,i,x,-20%,x,u,u,-20%,u,27%
COc1cccc(C(=O)NNC(=O)Cc2ccc(Cl)cc2)c1,-16%,i,-19%[10 µM],5%,5%,7%,x,x,x,x
O=C(Nc1ccccc1)[C@@H]1CC=C[C@@H]2CCN(Cc3ccc(Cl)c(Cl)c3)C(=O)[C@@H]21,-17%,u,x,-24%,x,13µM*,21µM*,u,u,47%
Cc1cc(Nc2ccccc2)nc(NCc2ccccc2)n1,-55%,i,7%[10 µM],u,6.3µM*,10µM*,4%,u,15µM*,63%
Cc1ccc(-c2nc3cc(C)c(Br)c(C)n3c2Cc2ccccc2)cc1,-20%,i,x,91%,x,-1%,x,x,x,x
COc1ccccc1C(C)NCC(=O)c1c(C)[nH]c2ccccc12 (stereo unspecified),-25%,x,x,x,x,-9%,x,x,x,x
O=C1CCC[C@@H]2[C@@H](Cc3ccccc3)[C@@H](Nc3ccccc3)C[C@@H]3CCN1[C@@H]32,-8%,x,x,x,x,u,x,x,x,x
COc1ccc(O)c(-c2cc(-c3ccccc3Cl)[nH]n2)c1,-63%,u,x,-6%,x,7.9µM*,18µM*,u,26µM*,30%
CNCc1nc(-c2ccc[nH]2)c2cc(Cl)ccc2n1,-35%,x,x,x,x,1%,x,x,x,x
O=C(Nc1cc(Cl)cc2c1[nH]c1cnccc12)c1cccnc1,x,x,x,10%,x,x,x,x,x,x
COc1ccc(-c2cc(-c3ccccc3O)[nH]n2)cc1,-14%,i,-39%,116%,-7%,10µM*,u,u,u,44%
COc1cccc(CN2CCC2(C)C(=O)Nc2cccc3cccnc23)c1F (stereo unspecified),-44%,u,x,u,x,10µM*,u,-12%,u,15%
Cc1cc(Cl)c(S(=O)(=O)N2CCN(c3ccccn3)CC2)cc1OCC(=O)NC1CCCCC1,-22%,u,3%[10 µM],x,-2%[9.22 µM],10µM*,12µM*,u,-25%,16%
CC(C)(C)c1ccc(N/N=C(\C#N)S(=O)(=O)C(C)(C)C)cc1,-43%,u,-46%,-32%,u,u,x,x,x,x
N#CC(c1ccc(Cl)cc1)c1ccc2c(C(F)(F)F)cc(C(F)(F)F)nc2n1 (stereo unspecified),-38%,2µM*,-44%,0.71µM*,u,3.5µM*,5.2µM*,6.5µM*,1.5µM*,103%
CCN1C(=C(C#N)C#N)C=Cc2cc(C)ccc21,-3%,u,23%,1%,-22%,-6%,x,x,x,x
COC(=O)C[C@H]1c2ccccc2[C@H]2C(=C[C@@H](C)[C@H]3C(=O)N(O)C(=O)[C@H]32)N1C(=O)OC,x,x,-2%[10 µM],x,x,x,x,x,x,x
CC(C)c1ccc(NC(=O)c2ccc(F)c(S(=O)(=O)N3CCc4ccccc4C3)c2)cc1,-16%,x,x,x,x,-38%,x,x,x,x
COc1ccc(OC)c([C@H]2Nc3ccccc3NC3=C2C(=O)CC(C)(C)C3)c1Br,x,x,4%,x,x,x,x,x,x,x
O=S(=O)(c1cccc(NC(=S)N2CCN(c3ccccc3F)CC2)c1)C(F)F,-29%,i,-11%[10 µM],x,u,7.1µM*,7.3µM*,-9%,0%,-5%
